Where “and” joins values, the source holds several entries; their conditions need not be identical. Equal entries are not always repeated. Results filed as inconclusive are left out. Calls of active or inactive are those of the source. Unless noted, calls follow the shape of the dose curve; as a rule, active = well fitted activation curve with a large enough effect; inconclusive = small, poorly fitted or top-dose-only effect; inactive = no such curve, though single readings can be large or run the other way.
target: Cellular tumor antigen p53 (Homo sapiens) (UniProt P04637); test: Primary qHTS for small molecule compounds that upregulate eGFP-tagged delta133p53alpha (in N-terminal) cells. (AID 2060322); conditions: NCI-H358 eGFP-delta133p53alpha fluorescence, 24 h; activation: stronger effect = higher value; also: nearly all actives have a fitted effect of over 75% in size;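 as to activation: 0% = DMSO vehicle and 100% = reference activator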
Sequence (P04637 whole entry, looked up): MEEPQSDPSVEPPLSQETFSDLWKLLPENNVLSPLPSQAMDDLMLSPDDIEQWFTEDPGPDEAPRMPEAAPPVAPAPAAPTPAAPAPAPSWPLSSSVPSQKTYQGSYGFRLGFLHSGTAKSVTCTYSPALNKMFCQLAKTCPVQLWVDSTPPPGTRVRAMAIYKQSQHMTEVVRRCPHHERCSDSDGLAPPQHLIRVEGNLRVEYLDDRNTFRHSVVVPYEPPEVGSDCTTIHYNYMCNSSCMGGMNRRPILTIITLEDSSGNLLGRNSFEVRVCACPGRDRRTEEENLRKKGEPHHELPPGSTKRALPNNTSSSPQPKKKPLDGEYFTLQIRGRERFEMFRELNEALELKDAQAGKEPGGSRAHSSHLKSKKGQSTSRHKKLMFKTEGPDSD
In short: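 NCI-H358 cells pre-induced 24 h with 10 ng/ml doxycycline to express N-terminal eGFP-delta133p53alpha, then dosed 24 h at 37C without doxycycline; fixed, Hoechst-stained, GFP intensity by laser scanning cytometry, normalized to DMSO (0%) and 57.5 uM 5-azacytidine (100%).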
Potency is read from the fitted curve at half-maximal effect.

Row | Compound | activation | Potency
1 | O=C1Cc2c([nH]c3ccc(Br)cc23)-c2ccccc2N1 | -51% (inactive) | 
2 | Cc1cc2c(cc1Cl)N(C(=O)Nc1ccc(Oc3cccnc3C)nc1)CC2 | -71.3% (inactive) | 
3 | CCN1C(=O)C=CC1=O | -15.7% (inactive) | 
4 | NS(=O)(=O)c1ccc(-n2nc(C(F)(F)F)cc2-c2ccc(Cl)cc2)cc1 | -38.9% (inactive) and -11.9% (inactive) | 
5 | c1ccc(CN2CCC3(CCCc4ccccc43)CC2)cc1 | -56.7% (inactive) | 
6 | OCC1O[C@H]([S-])[C@H](O)[C@@H](O)[C@@H]1O.[Au+] (stereo not given in full) | 21.8% (inactive) | 
7 | CNCCNS(=O)(=O)c1cccc2cnccc12 | -55.4% (inactive) | 
8 | N#CC(=C(\N)Sc1ccccc1N)/C(C#N)=C(/N)Sc1ccccc1N | -29.9% (inactive) | 
9 | c1cc(CN2CCCCC2)cc(OCCCNc2nc3ccccc3s2)c1 | 20.9% (inactive) and -10.6% (inactive) | 
10 | CCN(CC)CCNC(=O)c1cc(Cl)c(N)cc1OC | -1.69% (inactive) and -0.477% (inactive) and 10.5% (inactive) | 
11 | CCCOC(=O)c1c(-c2ccccc2)nc(CC)c(C(=O)SCC)c1CCC | -30.9% (inactive) | 
12 | NCCCCCCCCCCN | 28.3% (inactive) | 
13 | NC(N)=Nc1nc(CSCC/C(N)=N/S(N)(=O)=O)cs1 | -9.6% (inactive) and 12.2% (inactive) | 
14 | NC1C=CC=C(C(=O)O)C1 (stereo not given) | -22% (inactive) | 
15 | O=C(O)COCCN1CCN(C(c2ccccc2)c2ccc(Cl)cc2)CC1 (stereo not given) | 0.565% (inactive) and 21.7% (inactive) and -7.29% (inactive) | 
16 | CCCCN(CC)c1nc(C)nc2c1c(C)cn2-c1c(C)cc(C)cc1C | 34.4% (inactive) and -11% (inactive) | 
17 | COCc1nc2c([nH]1)c(=O)n(C)c(=O)n2CC(C)C | 12.4% (inactive) | 
18 | COc1cc2ncnc(Nc3cccc(Cl)c3)c2cc1OC | 23.2% (inactive) and -41% (inactive) | 
19 | COC1=C(OC)C(=O)c2ccccc2C1=O | -31% (inactive) | 
20 | CC(C)COC(=O)OCN1C(=O)CN(CCN2CC(=O)N(COC(=O)OCC(C)C)C(=O)C2)CC1=O | -13.5% (inactive) | 

Row | Compound | activation | Potency
21 | CCNc1nc2c(ncn2[C@H]2C[C@H](O)[C@@H](CO)O2)c(=O)[nH]1 | 9.4% (inactive) and 5.67% (inactive) | 
22 | CC(C)(C)c1cc(/C=C(\C#N)C(N)=S)cc(C(C)(C)C)c1O | 0.225% (inactive) | 
23 | O=c1c(-c2ccc(O)cc2)coc2cc(OC3O[C@H](CO)[C@H](O)[C@H](O)[C@H]3O)cc(O)c12 (stereo not given in full) | 21% (inactive) | 
24 | CN(C)c1cc2c(Nc3ccc4c(cnn4Cc4ccccc4)c3)ncnc2cn1 | -35.7% (inactive) | 
25 | CN(C)CCCN1c2ccccc2Sc2ccc(C(F)(F)F)cc21 | 25.1% (inactive) and 58.3% (inactive) | 
26 | N#C/C(=C\c1ccc(-c2cc(Cl)ccc2Cl)o1)C(=O)Nc1cccc2ncccc12 | -37.8% (inactive) | 
27 | O=c1onc2cnc3ccccc3n12 | 14.8% (inactive) | 
28 | c1ccc2nc(C3=NCCN3)ccc2c1 | 5.83% (inactive) | 
29 | CNCCCC12CCC(c3ccccc31)c1ccccc12 | -7.08% (inactive) and 22.3% (inactive) and 47.4% (inactive) | 
30 | CC(N)=NCCCC[C@@H](N)C(=O)O | -1.95% (inactive) | 
31 | CCOC(=O)CSc1nc2c(sc3ccccc32)c(=O)n1CCCN1CCCC1 | 2.86% (inactive) | 
32 | CCOC(=O)N1CCC(=C2c3ccc(Cl)cc3CCc3cccnc32)CC1 | 20.9% (inactive) and 5.49% (inactive) | 
33 | Nc1ncnc2n[nH]c(Nc3ccc(F)cc3)c12 | 1% (inactive) | 
34 | NC(=O)CNCCC(c1ccccc1)c1ccccc1 | -18.2% (inactive) | 
35 | CC(C)(C)c1onc(OCP(=O)(O)O)c1CC(N)C(=O)O (stereo not given) | 5.95% (inactive) | 
36 | O=C1c2ccccc2C(=O)c2c(NCCc3ccc(O)cc3)ccc(NCCc3ccc(O)cc3)c21 | -13.7% (inactive) | 
37 | COC(=O)C1=C(C)NC(C)=C(C(=O)OC)C1c1cccc(NC(=O)NCCCN2CCC(c3cccc(OC)c3)CC2)c1 |  | 21.3 µM (active)
38 | CCCNC(=O)NS(=O)(=O)c1ccc(Cl)cc1 | -9.6% (inactive) and 2.39% (inactive) and -46.5% (inactive) | 
39 | O=C(O)CCc1ccc(NCc2cccc(Oc3ccccc3)c2)cc1 | -48.8% (inactive) and -14.3% (inactive) and -8.5% (inactive) | 
40 | CC12C(=O)OC(=O)C1(C)C1CCC2O1 (stereo not given) |  | 1.69 µM (active)

target: Aldehyde dehydrogenase, mitochondrial (Homo sapiens) (UniProt P05091); test: qHTS for Inhibitors of the Aldehyde Dehydrogenase Family (ALDH2) Validation screens (AID 2061302; active = well fitted inhibition curve with a large enough effect; title and protocol of this record describe different tests;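 as to activity change, negative = inhibition: plate controls were DMSO vehicle for no effect and maximal DPI positive control response for full effect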); conditions: ALDH inhibition qHTS; series mostly up to 42.6 µM; activity change, negative = inhibition: at the top concentration

Row | Compound | activity change, negative = inhibition | Potency
41 | O=C1Cc2c([nH]c3ccc(Br)cc23)-c2ccccc2N1 | -13% (inactive) | 
42 | Cc1cc2c(cc1Cl)N(C(=O)Nc1ccc(Oc3cccnc3C)nc1)CC2 | -26.4% (inactive) | 
43 | CCN1C(=O)C=CC1=O |  | 12.6 µM (active)
44 | NS(=O)(=O)c1ccc(-n2nc(C(F)(F)F)cc2-c2ccc(Cl)cc2)cc1 | -11.5% (inactive) | 
45 | c1ccc(CN2CCC3(CCCc4ccccc43)CC2)cc1 | -23% (inactive) | 
46 | OCC1O[C@H]([S-])[C@H](O)[C@@H](O)[C@@H]1O.[Au+] (stereo not given in full) | -4.72% (inactive) | 
47 | CNCCNS(=O)(=O)c1cccc2cnccc12 | -14.2% (inactive) | 
48 | N#CC(=C(\N)Sc1ccccc1N)/C(C#N)=C(/N)Sc1ccccc1N | -15.3% (inactive) | 
49 | c1cc(CN2CCCCC2)cc(OCCCNc2nc3ccccc3s2)c1 | -0.516% (inactive) | 
50 | CCN(CC)CCNC(=O)c1cc(Cl)c(N)cc1OC | -13.7% (inactive) | 
51 | CCCOC(=O)c1c(-c2ccccc2)nc(CC)c(C(=O)SCC)c1CCC | -21.1% (inactive) | 
52 | NCCCCCCCCCCN | -1.64% (inactive) | 
53 | NC(N)=Nc1nc(CSCC/C(N)=N/S(N)(=O)=O)cs1 | 0.304% (inactive) | 
54 | NC1C=CC=C(C(=O)O)C1 (stereo not given) | -2.18% (inactive) | 
55 | O=C(O)COCCN1CCN(C(c2ccccc2)c2ccc(Cl)cc2)CC1 (stereo not given) | -12.7% (inactive) | 
56 | CCCCN(CC)c1nc(C)nc2c1c(C)cn2-c1c(C)cc(C)cc1C | -29.2% (inactive) | 
57 | COCc1nc2c([nH]1)c(=O)n(C)c(=O)n2CC(C)C | -0.0775% (inactive) | 
58 | COc1cc2ncnc(Nc3cccc(Cl)c3)c2cc1OC | -16.6% (inactive) | 
59 | COC1=C(OC)C(=O)c2ccccc2C1=O | -3.05% (inactive) | 
60 | CC(C)COC(=O)OCN1C(=O)CN(CCN2CC(=O)N(COC(=O)OCC(C)C)C(=O)C2)CC1=O | -28% (inactive) | 

Row | Compound | activity change, negative = inhibition | Potency
61 | CCNc1nc2c(ncn2[C@H]2C[C@H](O)[C@@H](CO)O2)c(=O)[nH]1 | 8.68% (inactive) | 
62 | CC(C)(C)c1cc(/C=C(\C#N)C(N)=S)cc(C(C)(C)C)c1O | 22.6% (inactive) | 
63 | O=c1c(-c2ccc(O)cc2)coc2cc(OC3O[C@H](CO)[C@H](O)[C@H](O)[C@H]3O)cc(O)c12 (stereo not given in full) |  | 44.7 µM (active)
64 | CN(C)c1cc2c(Nc3ccc4c(cnn4Cc4ccccc4)c3)ncnc2cn1 | -2.17% (inactive) | 
65 | CN(C)CCCN1c2ccccc2Sc2ccc(C(F)(F)F)cc21 | 1.72% (inactive) | 
66 | N#C/C(=C\c1ccc(-c2cc(Cl)ccc2Cl)o1)C(=O)Nc1cccc2ncccc12 | -24.2% (inactive) | 
67 | O=c1onc2cnc3ccccc3n12 |  | 6.31 µM (active)
68 | c1ccc2nc(C3=NCCN3)ccc2c1 | 4.77% (inactive) | 
69 | CNCCCC12CCC(c3ccccc31)c1ccccc12 | 8.21% (inactive) | 
70 | CC(N)=NCCCC[C@@H](N)C(=O)O | -17.2% (inactive) | 
71 | CCOC(=O)CSc1nc2c(sc3ccccc32)c(=O)n1CCCN1CCCC1 | -36.7% (inactive) | 
72 | CCOC(=O)N1CCC(=C2c3ccc(Cl)cc3CCc3cccnc32)CC1 | -2.1% (inactive) | 
73 | Nc1ncnc2n[nH]c(Nc3ccc(F)cc3)c12 | -9.04% (inactive) | 
74 | NC(=O)CNCCC(c1ccccc1)c1ccccc1 | 5.52% (inactive) | 
75 | CC(C)(C)c1onc(OCP(=O)(O)O)c1CC(N)C(=O)O (stereo not given) | -8.79% (inactive) | 
76 | O=C1c2ccccc2C(=O)c2c(NCCc3ccc(O)cc3)ccc(NCCc3ccc(O)cc3)c21 | -4.7% (inactive) | 
77 | COC(=O)C1=C(C)NC(C)=C(C(=O)OC)C1c1cccc(NC(=O)NCCCN2CCC(c3cccc(OC)c3)CC2)c1 | -2.49% (inactive) | 
78 | CCCNC(=O)NS(=O)(=O)c1ccc(Cl)cc1 | 7.44% (inactive) | 
79 | O=C(O)CCc1ccc(NCc2cccc(Oc3ccccc3)c2)cc1 | 9.45% (inactive) | 
80 | CC12C(=O)OC(=O)C1(C)C1CCC2O1 (stereo not given) | -0.0587% (inactive) | 
